From PubChem
Mito fusion act = inhibitors of mitochondrial division or activators of mitochondrial fusion | 0.23% of 320,000 active | Potency, µM (top dose mostly 46.1 µM), without a hit: at the top dose growth rescue (activation), actives largely listed as activators | S. cerevisiae fusion-defective mutant growth rescue, CellTiterGlo 48 h | AID 485298; note: % of control where 0% means no effect; nearly all actives have a fitted effect of over 45% in size
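Read-out: ATP-based luminescence (CellTiterGlo, 10 min ambient) reporting growth of fusion-defective ts yeast after 48 hours at 37C on glycerol/ethanol YPEG medium in the presence of compound.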
FUS yeast rescue = suppressors of FUS proteinopathy in yeast | 0.24% of 390,000 active | S. cerevisiae FUS-expressing, growth rescue, OD600, 24 h | Potency, µM (titrated, usually from 76.6 µM), hits mostly activators | AID 1347120;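 note: plate controls were DMSO vehicle for no effect and reference control for full effect; nearly all actives have a fitted effect of over 55% in size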
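Quantitative HTS measuring growth restoration of FUS-toxic yeast. Galactose-induced cells (OD 0.005) were exposed 24hr at 30C to compounds at several concentrations, then absorbance at 600 nm was recorded.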
TDP43 rescue = rescues yeast growth from TDP-43 toxicity; TDP-43 expressing yeast growth rescue, BacTiter-Glo, 24 h; Potency, µM (top dose mostly 46.1 µM), for inactives: top-dose growth rescue (activation), usual class: activators; 1.8% of 410,000 active; note: % of control where 0% means no effect; nearly all actives have a fitted effect of over 50% in size
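Galactose-induced TDP-43 yeast, OD600=0.02, compound pinned; 24 hr, 30 deg C; BacTiter-Glo luminescence for growth. Inhibitors of TDP-43 toxicity read as activators.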
Abeta rescue = compounds reversing amyloid beta toxicity in yeast; yeast expressing A-beta42, growth rescue, OD600, 48 h; response scale: 0% DMSO, 100% iron-clioquinol control; Potency, µM (doses to about 46.1 µM), actives largely listed as activators; 0.063% of 410,000 active; AID 1347071; note: nearly all actives have a fitted effect of over 55% in size
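Growth rescue measured by 600 nm absorbance after 48 h yeast culture at 30 C with compound. Values normalized between DMSO and an equimolar ferric chloride plus clioquinol control.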
aSyn yeast inh = rescues yeast growth from alpha-synuclein toxicity; 0.14% of 370,000 active; Potency, µM (top dose mostly 46.1 µM), inactives show at the top dose growth rescue (activation), most hits filed as activators; AID 652106; Yeast expressing alpha-synuclein, growth rescue, BacTiter-Glo, 24 h; note: % of control where 0% means no effect; nearly all actives have a fitted effect of over 65% in size
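Screening used galactose-induced yeast with toxic alpha-synuclein levels, exposed to compound for 24 hr at 30 deg C. Cell growth, read with BacTiter-Glo luminescence, gave the measured signal.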
* hit, by the source's call; i = inactive; ? = inconclusive; · = not tested or not shown; [ ] = dose if it differs, or a comment. A selection: hits, their analogues and other compounds. The true share with any hit is near 2.2%. Calls come from the whole dose curve; as a rule, active = well fitted curve in the direction sought with a large enough effect; inconclusive = small, poorly fitted or top-dose-only effect, or another doubt; inactive = no such curve, though single readings can be large; an effect the other way counts as inactive or inconclusive. Potency is the fitted concentration of half-maximal effect.

SMILES	Mito fusion act	FUS yeast rescue	TDP43 rescue	Abeta rescue	aSyn yeast inh
CCCCCCOc1ccc(CC(=O)O)cc1	·	·	·	·	-11%
COC(=O)[C@]12C[C@H](CC(=O)NCC3CCCCC3)C(=O)N(Cc3cccc4ccccc34)C1=C[C@H](C(C)(C)C)O[C@@H]2C	·	i	·	·	·
O=C(COC(=O)c1cc(-c2ccc(F)cc2)nc2ccccc12)NCC1CCCO1 (stereo not drawn)	-3%	i	14µM*	i	5%
C#CCOCCOCCOCCNc1nc(N2CCN(C(=O)CCCCCCCCCCNC(=O)Cn3cc(CCCCCN)nn3)CC2)nc(N2CCN(C(=O)CCCCCCCCCCNC(=O)Cn3cc(C[C@@H](C)O)nn3)CC2)n1	-14%	?	5%	i	-3%
CC1(C(=O)NS(=O)(=O)Cc2ccccc2)CCN1C(=O)c1ccc(C2CCCCC2)cc1 (stereo not drawn)	·	i	20µM*	i	-46%
COc1ccc(C(O)c2nc(-c3ccccc3)cs2)cc1 (stereo not drawn)	·	i	35µM*	?	20%
COC(=O)c1ccc(OCC2c3cc(OC)c(OC)cc3CCN2C(=O)c2cccc(C)c2)cc1 (stereo not drawn)	·	?	25µM*	i	22%
O=C(NCc1ccc(C(F)(F)F)cc1)c1cccc2c(-c3ccc(F)c(F)c3)coc12	·	i	0%	i	10%
CCC(=O)c1ccc(OCC(=O)N(Cc2nnc(-c3ccccc3Cl)o2)C2CC2)cc1	15%	i	21%	i	4%
CC(C)(C)c1ccc(C(=O)NCC(c2cccnc2)N2CCc3ccccc3C2)cc1 (stereo not drawn)	·	i	22µM*	i	·
Cc1cccc(C(=O)NC(=S)N2CCc3ccccc3C2)c1	29%	i	20µM*	?	-2%
N#Cc1nc(COc2cccc(Cl)c2)oc1NCc1ccco1	?	i	?	i	-5%
CCN(CC)CCCNC(=O)c1nn(-c2ccc(OC)c(Cl)c2)c(=O)c2c1c1ccccc1n2C	·	i	5%	i	·
O=C(NCc1ccccc1)c1cc2ccc3cccnc3c2[nH]1	·	i	0%	i	·
CCOC(=O)Cn1c(=NC(=O)CSC(C)=O)sc2cc(F)ccc21	3%	i	?	6.3µM*	-1%
COc1ccc(C(C)(NC(C)=O)c2nc(-c3cccc(C(F)(F)F)c3)cs2)cc1 (stereo not drawn)	·	?	35µM*	i	4%
COc1cccc(-c2cnc3c(NC(C)=O)cc(-c4ccccc4OC)cn23)c1	·	i	20µM*	i	6%
COC(=O)Nc1cccn(Cc2c(Cl)cccc2Cl)c1=O	3%	i	-20%	?	-7%
O=c1ccc2ccccc2c2ccccc12	·	i	3.2µM*	i	?
COc1ccc2[nH]c3c(Cl)ncnc3c2c1	-18%	·	13µM*	i	27%
CC1CCc2c(sc(N)c2C(N)=O)C1 (stereo not drawn)	0%	32µM*	-16%	i	15%
COc1ccc(OC)c(CNC(=O)c2ccc(Sc3ccc(Cl)cc3)c(NC(C)=O)c2)c1	·	?	25%	i	·
O=C(NCCC1=CCCCC1)NC12CC3CC(CC(C3)C1)C2	8%	i	16µM*	i	-12%
CCOc1ccc(NCc2cccn2-c2nnc(N3CCC(C(=O)NCCc4ccc(OCC)c(OCC)c4)CC3)s2)cc1	·	?	10%	i	·
CC[n+]1ccnc2ccccc21	·	·	·	·	-3%
SMILES	Mito fusion act	FUS yeast rescue	TDP43 rescue	Abeta rescue	aSyn yeast inh
O=S(=O)(Nc1cccc2cccnc12)c1ccc2ccccc2c1	·	·	·	·	18µM*
CCOc1ccc(C(=O)Nc2ccc3c(c2)OCCO3)cc1Br	·	i	18µM*	i	·
Cc1ccc(S(=O)(=O)Nc2ccc3c(c2)C(=O)N([C@@H](C)CO)C[C@@H](C)[C@@H](CN(C)C(=O)NC2CCCCC2)OCCCC[C@H](C)O3)cc1	·	i	-7%	i	1%
COc1ccc(C=NNC(=O)NN=Cc2ccc(OC)c(OC)c2)cc1OC	·	i	-14%	i	-3%
CC(C)(C)NC(=O)C(c1cc2ccccc2o1)n1c(=O)c(-c2cc3ccccc3[nH]2)nc2ccccc21 (stereo not drawn)	·	?	12%	?	8.9µM*
COCCN=c1scc(-c2cc(OC)ccc2OC)n1/N=C/c1c[nH]c2ccccc12	29%	i	22µM*	i	?
CC1=Cc2ccccc2C(C#N)N1C(=O)c1ccccc1 (stereo not drawn)	13µM*	i	-29%[0.397 µM]	?	?
CC(C)(C#N)Nn1cnnc1	2%	16µM*	-3%	i	-8%
Oc1cc2cc(-c3csc(-c4ccc(F)cc4)n3)cc3c2n1CCC3	·	·	·	·	-5%
Cn1cc(Cl)c(/C(N)=N/OC(=O)c2ccccc2C(F)(F)F)n1	7%	i	20µM*	i	3%
O=C(COC(=O)CCC(=O)c1ccc(Cl)cc1)NCc1ccc(F)cc1	·	i	14µM*	i	2%
COc1cccc(-c2nn(C)c3sc(C(=O)Nc4ccc5c(c4)OCCO5)cc23)c1	17%	i	8%	i	11%
COc1ccc(Nc2ccc3cc(S(=O)(=O)N4CCCC4)ccc3n2)cc1OC	·	?	6%	i	·
COCCNC(=O)c1ccc2c(c1)nc(C)n2-c1cccc(Cl)c1	12%	i	·	i	·
CC(C)c1ccc(NC(=O)C2CCCN2S(=O)(=O)c2ccc3nc(-c4ccccc4)[nH]c3c2)cc1 (stereo not drawn)	·	i	0%	i	·
CCc1cc(=O)oc2cc(C)c(CN3CCCC(C)C3)c(O)c12 (stereo not drawn)	4%	7.1µM*	-26%	i	12%
COC(=O)[C@]12C[C@H](CC(=O)NCc3cccc4ccccc34)C(=O)N(CCc3ccc(OC)c(OC)c3)C1=C[C@H](C(C)C)O[C@@H]2C1CC1	·	13µM*	·	·	·
COc1ccc(N2CC(NC(=O)c3cc4ccccc4o3)CC2=O)cc1 (stereo not drawn)	·	i	16%	i	·
COc1ccc(C2CC(c3ccc(Cl)cc3)=NN2C(C)=O)cc1 (stereo not drawn)	0%	i	13µM*	i	?
COc1cccc(-c2csc(N3CCN(C(=O)Nc4ccc(F)cc4)CC3)n2)c1	?	13µM*	18µM*	i	-4%
NC(=O)c1c(N)[nH]c(C(=O)c2ccccc2)c1-c1ccccn1	·	i	·	·	·
COc1ccc(NC(=O)C2CCCN(S(=O)(=O)c3ccc(Cl)cc3)C2)cc1 (stereo not drawn)	·	i	13%	i	·
COc1ccccc1NC(=O)CSc1nnc(-c2cccc(Cl)c2)o1	·	i	18µM*	i	·
CCC1=Nc2cc(C(=O)O)ccc2Sc2ccccc21	11%	i	20µM*	i	11%
Cc1cc(NS(=O)(=O)c2ccc(-c3ccccc3)cc2)no1	4%	i	10µM*	?	5%
COc1ccc(-c2nc(CCNC(=O)c3c(F)cccc3Cl)cs2)cc1	·	i	18µM*	i	·
CC(C)CCn1nnc2sc(-c3ccccc3)cc2c1=O	·	i	23%	i	·
